These results are taken from PubChem BioAssay (NCATS).

A short description of assay [1]: qHTS of pediatric cancer cell lines to identify multiple opportunities for drug repurposing: Confirmatory screen for A673 cells (AID 1347110).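 Further: cells exposed to compound for 48 h before the viability read; nearly all actives have a fitted effect of over 65% in size.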 The method, boiled down: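 Concentration-response curves came straight from titrations: 11 points (0.78 nM to 46 µM) for MIPE and several concentrations (0.59 nM to 46 µM) for NPC in primary, 11 points in follow-up. Readout: ATP luminescence at 48 h.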

A short description of assay [2]: qHTS of pediatric cancer cell lines to identify multiple opportunities for drug repurposing: Confirmatory screen for BT-12 cells (AID 1347112). Further: nearly all actives have a fitted effect of over 55% in size. In outline:
(§1)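 Cells (500-1,000/well) in growth media were settled 5 h at 37 degrees C, then given compounds for 48 h. Viability was read as CellTiter-Glo luminescence. Primary runs used MIPE at 11 points (0.78 nM-46 µM) and NPC at 8 points (0.59 nM-46 µM); follow-ups used 11 points.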
(In general: Quantitative high-throughput screening tests each substance at several concentrations.)

Assay [3] is described as follows: qHTS of pediatric cancer cell lines to identify multiple opportunities for drug repurposing: Confirmatory screen for DAOY cells (AID 1347114). Further: nearly all actives have a fitted effect of over 65% in size. In outline: (§2)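 Viability measured as metabolically active cells via CellTiter-Glo luminescence following 48 hours of compound exposure, 11-point dilutions in confirmatory testing. 500-1,000 cells/well plated 5 hours before dosing; controls were DMSO and 2.3 µM bortezomib.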

Assay [4] is described as follows: qHTS of pediatric cancer cell lines to identify multiple opportunities for drug repurposing: Confirmatory screen for NB-EBc1 cells (AID 1347115).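 Further: cells exposed to compound for 48 h before the viability read; nearly all actives have a fitted effect of over 45% in size.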 In outline:
as §1

Assay [5] is described as follows: qHTS of pediatric cancer cell lines to identify multiple opportunities for drug repurposing: Confirmatory screen for TC32 cells (AID 1347118).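 Further: cells exposed to compound for 48 h before the read; nearly all actives have a fitted effect of over 65% in size.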 In outline:
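Measured quantity: luminescence from CellTiter-Glo, reflecting metabolically active TC32 cells following 48 h of compound. Curves came straight from multi-point titrations, with 8 or 11 points in primary and 11 in confirmatory screening.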

Assay [6] can be described thus: qHTS of pediatric cancer cell lines to identify multiple opportunities for drug repurposing: Confirmatory screen for MG 63 (6-TG R) cells (AID 1347119). Further: nearly all actives have a fitted effect of over 55% in size. In outline: as §1
Assay [7] is described as follows: qHTS of pediatric cancer cell lines to identify multiple opportunities for drug repurposing: Confirmatory screen for control Hh wild type fibroblast cells (AID 1347121). Further: nearly all actives have a fitted effect of over 70% in size. In outline: as §1
Assay [8] is described as follows: qHTS of pediatric cancer cell lines to identify multiple opportunities for drug repurposing: Confirmatory screen for Rh30 cells (AID 1347126). Further: nearly all actives have a fitted effect of over 55% in size. In outline: as §1
Assay [9] in a line: qHTS of pediatric cancer cell lines to identify multiple opportunities for drug repurposing: Confirmatory screen for Saos-2 cells (AID 1347127). Further: nearly all actives have a fitted effect of over 60% in size. In outline:
as §1

Assay [10] in a line: qHTS of pediatric cancer cell lines to identify multiple opportunities for drug repurposing: Primary screen for Rh41 cells (AID 1347108). Further: nearly all actives have a fitted effect of over 70% in size. The method, boiled down: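 Phenotypic viability qHTS, 48 h compound exposure, CellTiter-Glo luminescence read-out; multi-concentration dosing so that potency and efficacy derive directly from the primary screen's curves.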
Assay [11] can be described thus: qHTS of pediatric cancer cell lines to identify multiple opportunities for drug repurposing: Confirmatory screen for NB1643 cells (AID 1347109). Further: nearly all actives have a fitted effect of over 45% in size. The method, boiled down:
as §1

Assay [12] is described as follows: qHTS of pediatric cancer cell lines to identify multiple opportunities for drug repurposing: Confirmatory screen for SK-N-MC cells (AID 1347111).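 Further: cells exposed to compound for 48 h before the readout; nearly all actives have a fitted effect of over 70% in size.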 In outline:
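Metabolically active cells were quantified by ATP-dependent luminescence (CellTiter-Glo, 15 min at room temperature) following 48 h treatment. Cells had been plated at 500-1,000 per well and settled for 5 h beforehand.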

A short description of assay [13]: qHTS of pediatric cancer cell lines to identify multiple opportunities for drug repurposing: Confirmatory screen for LAN-5 cells (AID 1347113). Further: nearly all actives have a fitted effect of over 65% in size. In outline: as §1
The nature of assay [14]: qHTS of pediatric cancer cell lines to identify multiple opportunities for drug repurposing: Confirmatory screen for SJ-GBM2 cells (AID 1347116). Further: nearly all actives have a fitted effect of over 60% in size. In outline:
as §2

Assay [15] in a line: qHTS of pediatric cancer cell lines to identify multiple opportunities for drug repurposing: Confirmatory screen for BT-37 cells (AID 1347117). Further: nearly all actives have a fitted effect of over 55% in size. The method, boiled down:
as §1

Assay [16] is described as follows: qHTS of pediatric cancer cell lines to identify multiple opportunities for drug repurposing: Confirmatory screen for Rh41 cells (AID 1347123). Further: nearly all actives have a fitted effect of over 60% in size. In outline:
as §1

Assay [17] in a line: qHTS of pediatric cancer cell lines to identify multiple opportunities for drug repurposing: Confirmatory screen for RD cells (AID 1347124). In outline: as §1
A short description of assay [18]: qHTS of pediatric cancer cell lines to identify multiple opportunities for drug repurposing: Confirmatory screen for Rh18 cells (AID 1347125). Further: nearly all actives have a fitted effect of over 55% in size. In outline: as §1
Assay [19] can be described thus: qHTS of pediatric cancer cell lines to identify multiple opportunities for drug repurposing: Confirmatory screen for U-2 OS cells (AID 1347122). Further: nearly all actives have a fitted effect of over 65% in size. The method, boiled down:
as §1

Results filed as inconclusive are left out. Calls of active or inactive are those of the source. The call rests on the fitted dose curve; in most records, active means well fitted curve in the direction sought with a large enough effect; inconclusive means small, poorly fitted or top-dose-only effect, or another doubt; inactive means no such curve, though single readings can be large; an effect the other way counts as inactive or inconclusive.
Potency means the concentration at half of the fitted maximal effect.

As for `CC(C)CN(C[C@@H](O)[C@H](Cc1ccccc1)NC(=O)O[C@H]1CO[C@H]2OCC[C@H]21)S(=O)(=O)c1ccc(N)cc1`, the Potency result in assay [1], in assay [2], in assay [3], in assay [4], in assay [5] and in assay [6] was “inactive” in each case. The Potency result in [7], in assay [8] and in assay [9] was “inactive” in each case.

For `CCNC(=O)c1noc(-c2cc(C(C)C)c(O)cc2O)c1-c1ccc(CN2CCOCC2)cc1`, the Potency was 0.148 µM (active) in assay [10]; 0.0737 µM (active) in assay [11]; 0.0522 µM (active) in [1]; 0.0827 µM (active) in assay [12]; 0.0522 µM (active) in [13]; 0.293 µM (active) in assay [4]. Also, the Potency in [14] is 0.208 µM (active); in assay [15], 0.0827 µM (active); in assay [5], 0.0827 µM (active); in assay [6] it was 0.147 µM (active); in assay [16] it was 0.0465 µM (active); in [17], 0.0737 µM (active). Moreover, the figures for the Potency in assay [18], in assay [8] and in [9] were 0.0928 µM (active), 0.0737 µM (active) and 0.131 µM (active), respectively.

Turning to `COC1CCC(C(=O)c2ccc3nc4c(cc3c2)CCCO4)CC1` (stereo unspecified), the Potency entry in assay [11], in assay [12], in [2], in [13], in assay [4] and in assay [14] was “inactive” in each case. In addition, the Potency entry in assay [15], in [7], in assay [17], in assay [18] and in assay [9] was “inactive” throughout. The Potency in assay [3] was 23.3 µM (active).

On to `FC(F)(F)c1ccc(C=Cc2nc(COc3ccc(CCCCn4ccnn4)cc3)co2)cc1`, for which the Potency in assay [10] is 0.469 µM (active); in assay [12], 1.17 µM (active); in assay [3], 0.261 µM (active); in [4], 0.369 µM (active); in assay [6], 0.261 µM (active); in assay [7], 0.369 µM (active). Besides, the values for the Potency in assay [19] and in assay [17] were 0.261 µM (active) and 1.85 µM (active), respectively. Also, the Potency result in [14] and in assay [18] was “inactive” each time.

Consider `C=CC(=O)Nc1cccc(Sc2nc(Nc3ccc(N4CCN(C)CC4)cc3)ncc2Cl)c1`, for which the Potency in assay [11] is 8.27 µM (active); in assay [1], 4.14 µM (active); in [12], 1.04 µM (active); in [2] it was 23.3 µM (active); in [13], 9.27 µM (active); in assay [3], 23.3 µM (active). The Potency is 18.5 µM (active) in assay [4]; 14.7 µM (active) in [14]; 13.1 µM (active) in assay [15]; 0.737 µM (active) in [5]; 18.5 µM (active) in [6]; 10.4 µM (active) in [16]. Besides, the Potency in assay [17] was 5.85 µM (active); in [18], 16.5 µM (active); in assay [8], 9.27 µM (active); in [9], 16.5 µM (active).

Turning to `Cc1ccc(S(=O)(=O)Nc2nc3ccccc3nc2Nc2ccc3nsnc3c2)cc1`, the Potency in [11] was 9.1 µM (active); in [12], 0.256 µM (active); in [15], 1.29 µM (active); in assay [5], 0.229 µM (active); in assay [6], 16.2 µM (active). Further, the Potency result in [1], in assay [2], in assay [4], in assay [7] and in [18] was “inactive” each time.

For the compound `COc1cc2nccc(Oc3ccc(NC(=O)Nc4cc(C)on4)c(Cl)c3)c2cc1OC`, the Potency in [10] is 14.8 µM (active); in [1], 18.5 µM (active); in assay [12] it was 16.5 µM (active); in [5], 18.5 µM (active). Also, the Potency entry in assay [13] and in [7] was “inactive” in each case.

Take `NC(N)=Nc1nc(CSCCC(N)=NS(N)(=O)=O)cs1`: the Potency entry in [11], in [1], in assay [12], in assay [2], in assay [13] and in assay [3] was “inactive” in each case. Further, the Potency entry in [4], in assay [15], in assay [5], in assay [6], in assay [7] and in assay [16] was “inactive” each time. Besides, the Potency result in [17], in assay [18], in [8] and in [9] was “inactive” throughout.

For the compound `Nc1ncnc2c1ncn2[C@@H]1O[C@H](CO)[C@@H](O)[C@@H]1O`, the Potency is 2.35 µM (active) in assay [10]; 14.7 µM (active) in assay [11]; 8.27 µM (active) in [12]; 13.1 µM (active) in assay [13]; 14.7 µM (active) in [15]; 7.37 µM (active) in assay [5]. The Potency in assay [16] is 14.7 µM (active); in assay [8], 11.7 µM (active); in [9], 9.27 µM (active). Further, the Potency result in assay [1] and in assay [3] was “inactive” in each case.

Turning to `CC(C)C[C@H](NC(=O)c1cc2ccccc2s1)C(=O)N1CCN(C(=O)[C@H](CO)NS(=O)(=O)c2ccc(Cl)cc2Cl)CC1`, the Potency in assay [2] is 0.0037 µM (active); in assay [13], 23.3 µM (active); in assay [15], 13.1 µM (active); in assay [16], 18.5 µM (active). The Potency entry in [14], in assay [7] and in assay [18] was “inactive” in each case.

In the case of `CC1=C[C@@H]2[C@@H]([C@@H](O)C[C@@]3(C)[C@H]2C[C@@H](C)[C@]3(O)C(=O)CO)[C@@]2(C)Cc3cnn(-c4ccccc4)c3C=C12`, the Potency was 23.3 µM (active) in assay [1], 9.27 µM (active) in assay [12], 10.4 µM (active) in assay [5] and 23.3 µM (active) in [16]. Also, the Potency entry in [2], in assay [3], in [7], in [19], in [18] and in assay [8] was “inactive” each time. In addition, the Potency result in assay [9] was “inactive”.

In the case of `Nc1[nH]nc2nnc(-c3c(-c4ccccc4)nn4ccccc34)cc12`, the Potency in [10] was 5.9 µM (active); in assay [1], 13.1 µM (active); in assay [5], 16.5 µM (active); in assay [18] it was 20.8 µM (active). The Potency result in assay [3] and in assay [16] was “inactive” in each case.

Take `CN1N=C(N)c2cn([C@@H]3O[C@H](COP(=O)(O)O)[C@@H](O)[C@@H]3O)c3ncnc1c23`: the Potency in assay [10] is 2.35 µM (active); in assay [12], 3.69 µM (active); in assay [5] it was 0.737 µM (active); in assay [6] it was 0.827 µM (active); in assay [16], 1.17 µM (active); in assay [18] it was 0.329 µM (active). Further, in assay [9], the Potency was 1.85 µM (active).
